# Data taken from PubChem BioAssay AID1159580 (chemical genetic matrix, 2015).
# Where “and” joins values, the source holds several entries; their conditions need not be identical. Equal entries are not always repeated. About 2,000 (36%) of roughly 5,500 compounds were called active. Not shown: some 18% with an inconclusive outcome. Some of the results follow. A number with no mark means an inactive call. Rule as the data show it: active = normalized growth mostly below about 0.91 (no sharp cut-off); inconclusive = no clear call, values can overlap the other calls; inactive = mostly above about 0.92.
# Assay: chemical genetic growth profiling, strain panel (AID 1159580);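 also: tested at 20 µM; growth read once vehicle control cultures reached saturation at 30 °C; 1 = growth at the plate median or of vehicle wells; lower values mean less growth of the strain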
# Conditions: S. cerevisiae deletion strains, growth OD
smiles,measurement,setting,value
O=c1cc(-c2cc(O)c(O)c(O)c2)oc2cc(O)cc(O)c12,normalized growth,"locus YAL013W, strain DEP1, hits give low values",0.997
same,normalized growth,"locus YAL021C, strain ccr4, hits give low values",0.901 (active)
same,normalized growth,"locus YAL026C, strain drs2, hits give low values",0.927
same,normalized growth,"locus YAL030W, strain snc1, hits give low values",1.01
same,normalized growth,"locus YBL061C, strain skt5, hits give low values",0.942
same,normalized growth,"locus YBR009C, strain hhf1, hits give low values",0.95
same,normalized growth,"locus YBR021W, strain FUR4, hits give low values",1.07
same,normalized growth,"locus YBR023C, strain chs3, hits give low values",0.897 (active)
same,normalized growth,"locus YBR171W, strain sec66, hits give low values",1
same,normalized growth,"locus YBR229C, strain ROT2, hits give low values",0.988
same,normalized growth,"locus YBR231C, strain swc5, hits give low values",0.909 (active)
same,normalized growth,"locus YBR279W, strain paf1, hits give low values",0.935
same,normalized growth,"locus YCL011C, strain gbp2, hits give low values",0.946
same,normalized growth,"locus YCL016C, strain dcc1, hits give low values",0.94
same,normalized growth,"locus YCL029C, strain bik1, hits give low values",0.988
same,normalized growth,"locus YCL061C, strain MRC1, hits give low values",0.942
same,normalized growth,"locus YCL069W, strain vba3, hits give low values",0.997
same,normalized growth,"locus YCR088W, strain abp1, hits give low values",0.995
same,normalized growth,"locus YDL005C, strain med2, hits give low values",1.02
same,normalized growth,"locus YDL035C, strain GPR1, hits give low values",0.992
same,normalized growth,"locus YDL040C, strain nat1, hits give low values",1.04
same,normalized growth,"locus YDL074C, strain BRE1, hits give low values",0.957
same,normalized growth,"locus YDL101C, strain DUN1, hits give low values",1.01
same,normalized growth,"locus YDL134C, strain PPH21, hits give low values",1.05
same,normalized growth,"locus YDL185W, strain tfp1, hits give low values",0.941
same,normalized growth,"locus YDL192W, strain arf1, hits give low values",0.971
same,normalized growth,"locus YDR001C, strain nth1, hits give low values",1.01
same,normalized growth,"locus YDR069C, strain doa4, hits give low values",0.855 (active)
same,normalized growth,"locus YDR101C, strain arx1, hits give low values",1.01
same,normalized growth,"locus YDR137W, strain rgp1, hits give low values",0.992
same,normalized growth,"locus YDR159W, strain sac3, hits give low values",1.05
same,normalized growth,"locus YDR162C, strain NBP2, hits give low values",1.03
same,normalized growth,"locus YDR195W, strain ref2",1.05
same,normalized growth,"locus YDR297W, strain sur2, hits give low values",0.971
same,normalized growth,"locus YDR318W, strain mcm21, hits give low values",0.995
same,normalized growth,"locus YDR334W, strain swr1, hits give low values",0.978
same,normalized growth,"locus YDR335W, strain msn5, hits give low values",0.986
same,normalized growth,"locus YDR388W, hits give low values",0.996
same,normalized growth,"locus YDR392W, strain spt3, hits give low values",0.893
same,normalized growth,"locus YDR502C, strain sam2, hits give low values",0.984
same,normalized growth,"locus YEL003W, strain gim4, hits give low values",0.957
same,normalized growth,"locus YEL037C, strain rad23, hits give low values",0.979
same,normalized growth,"locus YEL061C, strain CIN8 (second series), hits give low values",1
same,normalized growth,"locus YEL061C, strain CIN8, hits give low values",1
same,normalized growth,"locus YER015W, strain faa2, hits give low values",0.984
same,normalized growth,"locus YER016W, strain bim1, hits give low values",1
same,normalized growth,"locus YER110C, hits give low values",0.996
same,normalized growth,"locus YER111C, strain swi4, hits give low values",0.965
same,normalized growth,"locus YER155C, strain BEM2 (second series), hits give low values",0.938
same,normalized growth,"locus YER155C, strain BEM2, hits give low values",1.03
same,normalized growth,"locus YER167W, strain BCK2, hits give low values",1.01
same,normalized growth,"locus YFR010W, strain ubp6, hits give low values",0.942
same,normalized growth,"locus YGL078C, strain dbp3, hits give low values",0.979
same,normalized growth,"locus YGL086W, strain mad1, hits give low values",1.01
same,normalized growth,"locus YGL167C, strain pmr1, hits give low values",0.988
same,normalized growth,"locus YGL173C, strain kem1, hits give low values",0.967
same,normalized growth,"locus YGL227W, strain vid30, hits give low values",1.01
same,normalized growth,"locus YGL240W, strain doc1, hits give low values",1.02
same,normalized growth,"locus YGL248W, strain PDE1, hits give low values",1.01
same,normalized growth,"locus YGL253W, strain hxk2, hits give low values",0.948
same,normalized growth,"locus YGR135W, strain pre9, hits give low values",0.96
same,normalized growth,"locus YGR252W, strain gcn5, hits give low values",1
same,normalized growth,"locus YHR013C, strain ard1, hits give low values",0.904
same,normalized growth,"locus YHR027C, strain rpn1, hits give low values",0.978
same,normalized growth,"locus YHR030C, strain SLT2, hits give low values",0.989 and 1.07
same,normalized growth,"locus YHR079C, strain IRE1 (second series), hits give low values",1.02
same,normalized growth,"locus YHR079C, strain IRE1, hits give low values",1.06
same,normalized growth,"locus YHR094C, strain hxt1, hits give low values",1.02
same,normalized growth,"locus YHR129C, strain ARP1, hits give low values",0.986
same,normalized growth,"locus YHR142W, strain chs7, hits give low values",0.911
same,normalized growth,"locus YHR200W, strain rpn10, hits give low values",0.97
same,normalized growth,"locus YIL066C, strain RNR3, hits give low values",0.989
same,normalized growth,"locus YIL073C, strain SPO22, hits give low values",0.964
same,normalized growth,"locus YIL125W, strain kgd1, hits give low values",0.985
same,normalized growth,"locus YIR030C, strain dcg1, hits give low values",1
same,normalized growth,"locus YJL092W, strain hpr5, hits give low values",0.996
same,normalized growth,"locus YJL095W, strain BCK1 (second series), hits give low values",0.95
same,normalized growth,"locus YJL095W, strain BCK1, hits give low values",0.973 and 1.01
same,normalized growth,"locus YJL115W, strain asf1, hits give low values",1.01
same,normalized growth,"locus YJL129C, strain trk1, hits give low values",0.991
same,normalized growth,"locus YJL134W, strain LCB3, hits give low values",0.994
same,normalized growth,"locus YJL154C, strain vps35, hits give low values",1.02
same,normalized growth,"locus YJL164C, strain tpk1, hits give low values",0.954
same,normalized growth,"locus YJL166W, strain qcr8, hits give low values",0.957
same,normalized growth,"locus YJL168C, strain set2, hits give low values",0.998
same,normalized growth,"locus YJL187C, strain SWE1 (second series), hits give low values",0.974
same,normalized growth,"locus YJL187C, strain SWE1, hits give low values",0.986
same,normalized growth,"locus YJR043C, strain POL32, hits give low values",1
same,normalized growth,"locus YJR066W, strain TOR1, hits give low values",0.981
